{"source": "paper PMC4336329", "about": "(PLoS ONE, 2015)", "note": "About 14,000 (4.5%) of roughly 310,000 compounds showed an effect of 50% or more. Effects have a minus sign here. The list comes from a sample in which strong results are over-represented; it also holds similar structures and randomly drawn compounds.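 Also: peak tail current of the secondary pulse compared with the same well before compound.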", "data": [{"target": "human ether-à-go-go-related gene (hERG) potassium channel (human, UniProt Q12809)", "sequence (Q12809 whole entry, looked up)": "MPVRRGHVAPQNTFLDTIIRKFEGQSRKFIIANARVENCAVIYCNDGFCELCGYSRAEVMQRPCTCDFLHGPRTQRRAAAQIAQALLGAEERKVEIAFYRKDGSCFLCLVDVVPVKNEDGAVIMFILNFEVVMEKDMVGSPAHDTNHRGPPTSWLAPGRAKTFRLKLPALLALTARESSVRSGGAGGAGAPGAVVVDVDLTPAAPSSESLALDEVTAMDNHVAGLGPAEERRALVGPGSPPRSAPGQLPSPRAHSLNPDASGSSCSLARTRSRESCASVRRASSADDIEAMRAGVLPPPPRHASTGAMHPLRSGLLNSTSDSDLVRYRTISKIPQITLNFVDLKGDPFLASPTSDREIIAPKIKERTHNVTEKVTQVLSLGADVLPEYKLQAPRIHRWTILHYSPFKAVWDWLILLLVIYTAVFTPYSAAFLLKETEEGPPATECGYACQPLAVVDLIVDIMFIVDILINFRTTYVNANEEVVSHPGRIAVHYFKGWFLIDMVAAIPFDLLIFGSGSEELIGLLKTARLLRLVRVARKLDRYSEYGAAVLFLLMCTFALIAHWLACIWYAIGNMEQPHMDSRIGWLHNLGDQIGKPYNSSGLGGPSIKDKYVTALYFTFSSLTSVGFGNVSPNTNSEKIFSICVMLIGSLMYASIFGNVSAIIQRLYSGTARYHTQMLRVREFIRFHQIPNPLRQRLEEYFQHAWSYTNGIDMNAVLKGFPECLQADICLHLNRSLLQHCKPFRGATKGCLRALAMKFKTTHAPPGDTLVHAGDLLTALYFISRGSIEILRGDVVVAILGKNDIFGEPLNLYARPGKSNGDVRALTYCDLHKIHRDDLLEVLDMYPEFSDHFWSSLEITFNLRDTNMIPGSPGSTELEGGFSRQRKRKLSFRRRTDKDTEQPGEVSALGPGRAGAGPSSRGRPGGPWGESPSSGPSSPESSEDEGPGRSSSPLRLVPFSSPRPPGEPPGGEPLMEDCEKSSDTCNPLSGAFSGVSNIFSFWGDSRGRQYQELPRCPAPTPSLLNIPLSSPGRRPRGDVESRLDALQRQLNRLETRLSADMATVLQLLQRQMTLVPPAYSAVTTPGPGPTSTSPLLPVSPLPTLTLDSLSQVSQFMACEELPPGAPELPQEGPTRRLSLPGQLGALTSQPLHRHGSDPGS", "experiment": "primary screen, population patch clamp on CHO cells stably expressing hERG; higher = less effect of the substance", "units": {"hERG current change (%, negative = inhibition) at 10uM": "%"}, "values": [{"smiles": "N#Cc1cc(Cl)c(NCC2CCCO2)cc1C#N", "note": "(stereo not shown)", "hERG current change (%, negative = inhibition) at 10uM": 7.45}, {"smiles": "COc1cc(OC)cc(C(=O)N/N=C/c2ccc(OC)c(COc3ccc(F)cc3)c2)c1", "hERG current change (%, negative = inhibition) at 10uM": 6.62}, {"smiles": "Cc1cc(C)n2nc(C(=O)OCCOc3ccc(F)cc3)nc2n1", "hERG current change (%, negative = inhibition) at 10uM": -12.3}, {"smiles": "CCNS(=O)(=O)c1ccc(CCC(=O)NCCC2=CCCCC2)cc1", "hERG current change (%, negative = inhibition) at 10uM": -23.6}, {"smiles": "O=C(NC1CCN(C(=O)Nc2ccccc2Cl)CC1)c1ccccc1", "hERG current change (%, negative = inhibition) at 10uM": 4.22}, {"smiles": "O=C(NCCCN1CCN(CCCNC(=O)c2ccc(F)cc2)CC1)c1ccc(F)cc1", "hERG current change (%, negative = inhibition) at 10uM": -51.1}, {"smiles": "CCn1cc([N+](=O)[O-])c(C(=O)N2N=C(c3ccccc3)CC2c2ccc([N+](=O)[O-])cc2)n1", "note": "(stereo not shown)", "hERG current change (%, negative = inhibition) at 10uM": -37.2}, {"smiles": "CCN1CCN(c2cc(C)c3cc(NC(=O)Cc4ccc(OC)c(OC)c4)ccc3n2)CC1", "hERG current change (%, negative = inhibition) at 10uM": -10.5}, {"smiles": "COc1ccc(C(=O)C[n+]2ccc3c(c2)nc(-c2ccccc2)n3C)cc1.[Br-]", "hERG current change (%, negative = inhibition) at 10uM": -1.44}, {"smiles": "COc1cccc(C(=O)Nc2ccc3nc4n(c(=O)c3c2)CCCC4)c1", "hERG current change (%, negative = inhibition) at 10uM": -62.9}, {"smiles": "Cl.O=C(CN1C2=NCCN2c2ccccc21)N1CCOCC1", "hERG current change (%, negative = inhibition) at 10uM": 9.79}, {"smiles": "O=C(c1cc([N+](=O)[O-])ccc1N1CCOCC1)N1CCN(S(=O)(=O)c2ccc(F)cc2)CC1", "hERG current change (%, negative = inhibition) at 10uM": -32.5}, {"smiles": "CCOC(=O)CC(NS(=O)(=O)Cc1ccccc1)c1ccc(C)cc1", "note": "(stereo not shown)", "hERG current change (%, negative = inhibition) at 10uM": -5.46}, {"smiles": "COC1(OC)N=C(N)C2(C#N)C(c3ccc(F)cc3)C12C#N", "note": "(stereo not shown)", "hERG current change (%, negative = inhibition) at 10uM": 5}, {"smiles": "COc1ccc(/C=C2\\S/C(=N/S(=O)(=O)c3cccs3)NC2=O)cc1", "hERG current change (%, negative = inhibition) at 10uM": 8.45}, {"smiles": "C/C(=N\\N1CCN(Cc2ccc(Cl)cc2)CC1)c1ccc(F)cc1", "hERG current change (%, negative = inhibition) at 10uM": -51.6}, {"smiles": "NC(=O)C1(N2CCCCC2)CCN(Cc2ccccc2)CC1", "hERG current change (%, negative = inhibition) at 10uM": 2.53}, {"smiles": "Cc1ccc(CN2CCN(/N=C/C=C/c3ccccc3[N+](=O)[O-])CC2)cc1", "hERG current change (%, negative = inhibition) at 10uM": -21.1}, {"smiles": "CC(=O)c1c(C)[nH]c(C(=O)COC(=O)CNS(=O)(=O)c2ccccc2)c1C", "hERG current change (%, negative = inhibition) at 10uM": -2.66}, {"smiles": "Cc1cc(CN(C)C(=O)c2ccc(OC3CCN(Cc4ccccn4)CC3)cc2)on1", "hERG current change (%, negative = inhibition) at 10uM": -37.7}, {"smiles": "O=C(c1ccccc1)N1CCN(C(=O)c2ccncc2)CC1", "hERG current change (%, negative = inhibition) at 10uM": 14.3}, {"smiles": "CCOc1cc(-c2sc(Nc3ccccc3)n[n+]2-c2ccc(F)cc2)ccc1OC.[Cl-]", "hERG current change (%, negative = inhibition) at 10uM": 23.6}, {"smiles": "COC(=O)CCCC(=O)N(C)CC1CCCN(CCc2ccccc2C)C1", "note": "(stereo not shown)", "hERG current change (%, negative = inhibition) at 10uM": -53.6}, {"smiles": "Cn1cnc2c1c(=O)n(CC(O)CO)c(=O)n2C", "note": "(stereo not shown)", "hERG current change (%, negative = inhibition) at 10uM": 23}, {"smiles": "CCC(=O)c1cn(Cc2ccc(C#N)cc2)c2ccccc12", "hERG current change (%, negative = inhibition) at 10uM": -71.8}, {"smiles": "CCCn1c(N)c(C(=O)CN(C)CC(=O)Nc2c(Cl)cccc2Cl)c(=O)[nH]c1=O", "hERG current change (%, negative = inhibition) at 10uM": -9.48}, {"smiles": "Cc1ccc(C)c(OCCC(=O)NNC(=O)Cn2nc(C)cc2C)c1", "hERG current change (%, negative = inhibition) at 10uM": 21.8}, {"smiles": "N#CC1(NC(=O)COC(=O)CCCN=C2NS(=O)(=O)c3ccccc32)CCCCC1", "hERG current change (%, negative = inhibition) at 10uM": 15}, {"smiles": "CN(C)CCCN(C(=O)COc1ccccc1)c1nc2c(F)cccc2s1.Cl", "hERG current change (%, negative = inhibition) at 10uM": -81.2}, {"smiles": "O=C(/C=C/Nc1ccc(S(=O)(=O)Nc2ncccn2)cc1)c1ccc2ccccc2c1", "hERG current change (%, negative = inhibition) at 10uM": 3.84}, {"smiles": "CN1C2CCC1CC(OC(c1ccccc1)c1ccccc1N)C2", "note": "(stereo not shown)", "hERG current change (%, negative = inhibition) at 10uM": -68.5}, {"smiles": "CCOc1ccc(NC(=O)N(CCC(C)C)C2CCN(C(C)=O)CC2)cc1", "hERG current change (%, negative = inhibition) at 10uM": -9.87}, {"smiles": "O=C(Nc1cccc(F)c1)Nc1ccc(Cl)cn1", "hERG current change (%, negative = inhibition) at 10uM": 7.51}, {"smiles": "COc1ccc(CCn2c(=N)c(C(=O)NCCN3CCOCC3)cc3c(=O)n4ccccc4nc32)cc1OC", "hERG current change (%, negative = inhibition) at 10uM": -32.5}, {"smiles": "CCOC(=O)C(CCSC)NC(=O)CN.Cl", "note": "(stereo not shown)", "hERG current change (%, negative = inhibition) at 10uM": -6.89}, {"smiles": "COCCn1nnnc1C(c1ccc(OC)cc1OC)N1CCN(c2ccccc2F)CC1.Cl", "note": "(stereo not shown)", "hERG current change (%, negative = inhibition) at 10uM": -9.23}, {"smiles": "CCOC(=O)N1CCC(NC(=O)c2cc(-c3ccc(F)cc3)[nH]c2C)CC1", "hERG current change (%, negative = inhibition) at 10uM": -0.721}, {"smiles": "CCOc1cc(C2Nc3ccccc3C(=O)N2c2ccccc2OC)ccc1O", "note": "(stereo not shown)", "hERG current change (%, negative = inhibition) at 10uM": 1.46}, {"smiles": "O=C(NCc1cccc(C(F)(F)F)c1)c1cc(-c2ccccc2)nn1CC1CC(c2cccnc2)=NO1", "note": "(stereo not shown)", "hERG current change (%, negative = inhibition) at 10uM": -52.4}, {"smiles": "Cc1nn(C)cc1CN1CCCC(C(=O)c2ccc(-c3ccccc3)c(F)c2)C1", "note": "(stereo not shown)", "hERG current change (%, negative = inhibition) at 10uM": -15.3}, {"smiles": "O=C(c1cc(F)ccc1F)C1CCCN(Cc2ccc3nonc3c2)C1", "note": "(stereo not shown)", "hERG current change (%, negative = inhibition) at 10uM": -12}, {"smiles": "CCOc1ccc2nc(NCCNC(=S)NCCCN(C)C)c(C#N)cc2c1", "hERG current change (%, negative = inhibition) at 10uM": 1.89}, {"smiles": "CC(Cc1ccccc1)NC(=O)c1cc([N+](=O)[O-])ccc1Cl", "note": "(stereo not shown)", "hERG current change (%, negative = inhibition) at 10uM": -4.69}]}]}
